Drawing on PubChem BioAssay, this text covers composite z-score and z-score for 15 compounds.

Assay [1] concerns Plasmodium falciparum Sir2 (PF13_0152, Sir2A). The assay can be described thus: pfSir2 binders on small-molecule microarrays, primary screen, biochemical, small-molecule microarray, 635 nm fluorescence (AID 1098).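 Also: score merges spot fluorescence intensity with its signal-to-noise ratio.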 The note with it: small-molecule microarray binding, fluorescence 635 nm; higher = more signal.
Assay [2] can be described thus: small-molecule microarray binders of probe aDKK1, primary screen, biochemical, biotinylated probe, 635/667 nm fluorescence (AID 1099).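 Also: score merges 667nm spot fluorescence with signal to noise across triplicate slides; reference of the scale not given here.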 The conditions noted are these: higher = more signal.
The nature of assay [3]: small-molecule microarray binders of probe aCHRDL2, primary screen, biochemical, biotinylated probe, 635/667 nm fluorescence (AID 1100). The conditions noted are these: higher = more signal.
Assay [4] in a line: splicing luciferase reporter signal modulators, primary screen, spliceosome inhibition project, cell-based, HEK293, splice +/- reporter (AID 1101).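 Also: HEK293 cells carrying a splicing-competent luciferase reporter gene; test concentration not given here.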 The note with it: luminescence, 24 h, higher = more signal, called active from +8 up or from −8 down. (In general: Reporter assays use an easily measured gene product as a stand-in for the process of interest.)
Assay [5] concerns the target Fibroblast growth factor 10 (Homo sapiens) (UniProt O15520). The assay can be described thus: FGF10 binders on small-molecule microarrays, primary screen, biochemical, small-molecule microarray, 635 nm fluorescence (AID 1102). The conditions noted are these: FGF10 binding, fluorescence 635 nm, higher = more signal.
The test system of assay [6] is glycogen synthase kinase-3 (GSK3A per assay name; protocol says GSK3B). The assay can be described thus: GSK3 binders on small-molecule microarrays, primary screen, biochemical, small-molecule microarray, 635 nm fluorescence, GSK3A (AID 1103). Also: the record names both GSK3A and GSK3B. The note with it: small-molecule microarray binding, fluorescence 635 nm; higher = more signal.
In assay [7] the target is Epidermal growth factor receptor (Homo sapiens) (UniProt P00533). The assay can be described thus: EGFR binders on small-molecule microarrays, primary screen, biochemical, small-molecule microarray, 635 nm fluorescence (AID 1104).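 Also: score merges 667 nm emission intensity with spot signal to noise over triplicate slides.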 The conditions noted are these: EGFR binding, higher = more signal.
Assay [8] deals with Follistatin-related protein 3 (Homo sapiens) (UniProt O95633). Description: FSTL3 binders on small-molecule microarrays, primary screen, biochemical, small-molecule microarray, 635 nm fluorescence (AID 1105).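 Also: score merges emission near 667 nm and signal to noise per printed spot across three slides.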 The conditions noted are these: FSTL3 binding, higher = more signal.
In assay [9] the target is Dickkopf-related protein 1 (Homo sapiens) (UniProt O94907). Description: DKK1 binders on small-molecule microarrays, primary screen, biochemical, small-molecule microarray, 635 nm fluorescence scan (AID 1106).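 Also: score merges emission near 667 nm with signal to noise over three replicate slides.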 The conditions noted are these: DKK1 binding, higher = more signal.
In assay [10] the test system is Inhibin beta A chain (activin A). Description: INHBA (activin A) binders on microarrays, primary screen, biochemical, small-molecule microarray, 635 nm fluorescence scan (AID 1107).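 Also: mouse activin A protein probed at 4.33 µg/mL on printed slides; score merges bound-protein fluorescence near 667 nm with spot signal-to-noise.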 The conditions noted are these: small-molecule microarray binding, higher = more signal.

Active and inactive are the calls of the source.

Chain of Dickkopf-related protein 1 (Homo sapiens) (O94907 whole entry, looked up): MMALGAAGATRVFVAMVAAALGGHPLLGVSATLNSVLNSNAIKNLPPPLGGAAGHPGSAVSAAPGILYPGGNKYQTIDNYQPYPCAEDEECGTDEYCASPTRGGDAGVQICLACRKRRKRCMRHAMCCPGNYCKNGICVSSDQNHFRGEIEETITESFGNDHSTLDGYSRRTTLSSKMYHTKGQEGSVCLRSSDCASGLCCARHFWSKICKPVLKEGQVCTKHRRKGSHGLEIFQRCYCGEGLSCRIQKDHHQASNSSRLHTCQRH
Chain of Fibroblast growth factor 10 (Homo sapiens) (O15520 whole entry, looked up): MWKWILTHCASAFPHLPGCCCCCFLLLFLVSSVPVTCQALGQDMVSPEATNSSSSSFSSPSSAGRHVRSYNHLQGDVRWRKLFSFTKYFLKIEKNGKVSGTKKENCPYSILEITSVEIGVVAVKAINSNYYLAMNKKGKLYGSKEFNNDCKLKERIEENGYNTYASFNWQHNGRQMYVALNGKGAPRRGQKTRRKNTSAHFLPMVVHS
Chain of Epidermal growth factor receptor (Homo sapiens) (P00533 whole entry, looked up): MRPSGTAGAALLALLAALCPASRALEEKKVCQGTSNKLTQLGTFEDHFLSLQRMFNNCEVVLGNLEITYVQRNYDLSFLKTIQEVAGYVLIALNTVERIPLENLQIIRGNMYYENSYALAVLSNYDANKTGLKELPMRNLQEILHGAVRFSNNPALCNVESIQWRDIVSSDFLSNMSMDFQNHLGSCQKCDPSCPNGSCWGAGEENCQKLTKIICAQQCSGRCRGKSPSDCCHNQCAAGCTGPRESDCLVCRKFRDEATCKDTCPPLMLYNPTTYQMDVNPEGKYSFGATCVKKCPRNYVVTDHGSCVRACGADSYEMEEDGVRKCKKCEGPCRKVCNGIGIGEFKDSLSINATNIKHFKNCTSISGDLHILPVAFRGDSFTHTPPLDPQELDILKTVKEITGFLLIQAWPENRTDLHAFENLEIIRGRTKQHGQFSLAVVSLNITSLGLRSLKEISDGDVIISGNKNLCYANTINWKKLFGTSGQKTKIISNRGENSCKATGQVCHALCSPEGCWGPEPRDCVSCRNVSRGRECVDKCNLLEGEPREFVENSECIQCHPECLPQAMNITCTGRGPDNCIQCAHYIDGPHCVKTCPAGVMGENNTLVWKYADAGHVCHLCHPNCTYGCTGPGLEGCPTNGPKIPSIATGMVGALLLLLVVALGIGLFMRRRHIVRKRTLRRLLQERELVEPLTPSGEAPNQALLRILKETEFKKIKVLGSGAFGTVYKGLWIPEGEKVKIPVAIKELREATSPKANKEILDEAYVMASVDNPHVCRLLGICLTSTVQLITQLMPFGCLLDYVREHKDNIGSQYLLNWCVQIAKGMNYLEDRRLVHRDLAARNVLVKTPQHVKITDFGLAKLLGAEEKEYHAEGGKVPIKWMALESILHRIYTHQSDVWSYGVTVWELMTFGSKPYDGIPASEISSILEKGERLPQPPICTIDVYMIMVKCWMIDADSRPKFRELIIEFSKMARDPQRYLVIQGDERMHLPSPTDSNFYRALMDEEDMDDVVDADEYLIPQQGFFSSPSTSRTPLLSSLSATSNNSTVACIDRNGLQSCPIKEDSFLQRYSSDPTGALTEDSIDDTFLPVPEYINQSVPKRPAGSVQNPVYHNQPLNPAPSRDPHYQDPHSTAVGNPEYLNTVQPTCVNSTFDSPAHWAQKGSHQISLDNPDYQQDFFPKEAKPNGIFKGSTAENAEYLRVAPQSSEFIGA
Chain of Follistatin-related protein 3 (Homo sapiens) (O95633 whole entry, looked up): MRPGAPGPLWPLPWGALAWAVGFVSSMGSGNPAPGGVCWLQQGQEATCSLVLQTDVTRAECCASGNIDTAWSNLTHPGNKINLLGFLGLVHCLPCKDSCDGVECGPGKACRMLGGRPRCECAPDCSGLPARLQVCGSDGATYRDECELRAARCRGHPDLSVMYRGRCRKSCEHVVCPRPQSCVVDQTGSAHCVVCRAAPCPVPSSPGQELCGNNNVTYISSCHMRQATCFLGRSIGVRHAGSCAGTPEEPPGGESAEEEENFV

On to `COCCCNC(=O)[C@@]1(Cc2ccccc2N=[N+]=[N-])N=C(c2ccc(OCCCO)cc2)O[C@H]1c1ccccc1CN=[N+]=[N-]`, for which the composite z-score in assay [1] was 0.953; in [2] it was 1.19; in assay [3], 1.18; in assay [5] it was 1.43; in assay [6], 1.21; in assay [7], 0.0402. The composite z-score in [8] was 0.511; in assay [9], -0.338; in assay [10] it was 1.21. Moreover, the z-score in assay [4] was -0.456 (inactive).

`CC(C)(C)N1CC=CC23O[C@@H]4C=CCCOC(=O)C4[C@H]2C(=O)N(CCCO)[C@@H]3C1=O` (stereo not given in full): the composite z-score in assay [1] is -0.992; in assay [2], 1.43; in [3], -0.0642; in assay [5] it was -0.681; in [6], -0.764; in assay [7], -0.608. Further, the composite z-score in [8] is -0.788; in assay [9] it was -0.0177; in assay [10] it was 1.38. Also, the z-score in assay [4] is -1.1 (inactive).

As to `COCCOC(=O)N1C(=O)[C@@]2(c3cc(C#CC4(O)CCCCCC4)ccc31)[C@H](C(=O)N1CCc3cc(OC)c(OC)cc3C1)[C@H]1C(=O)O[C@H](c3ccccc3)[C@H](c3ccccc3)N1[C@@H]2c1ccccc1OCCO`, the composite z-score worked out at 0.517 in assay [1]; 0.836 in assay [2]; 0.173 in [3]; 0.96 in assay [5]; 1.3 in assay [6]; 0.887 in assay [7]. Besides, the composite z-score in [8] was determined as 1.42; in assay [9], 1.69; in assay [10], 0.701. Moreover, in assay [4], the z-score is -0.461 (inactive).

For `COc1cccc(C[C@H]2C[C@@H](CO[Si](C(C)C)(C(C)C)C(C)C)N3C(=O)[C@]4(C(C)=O)O[C@]23[C@H]2C(=O)N(C)C(=O)[C@H]24)c1`, the composite z-score in assay [1] was 0.817; in assay [2] it was -0.0616; in assay [3], -0.463; in [5], 0.759; in [6], 1.02; in assay [7] it was 0.468. Besides, the composite z-score was 1.09 in assay [8], 0.53 in assay [9] and -0.254 in assay [10]. Besides, in assay [4], the z-score is -1.29 (inactive).

Regarding `COc1cc(C(O)C2C=CC3C(=O)N(C)C(=O)C3N2NC(=O)OC(C)(C)C)cc(OC)c1OC` (stereo not given), the composite z-score in assay [1] turned out to be 1.27; in assay [2], 1.2; in assay [3] it was 0.739; in assay [5] it was 0.447; in assay [6] it was 0.833; in assay [7], 0.189. For the same compound, the composite z-score was 0.234 in assay [8], -0.076 in assay [9] and 0.442 in assay [10]. The z-score in [4] is 1.21 (inactive).

As to `O=C1NC(=O)C2C1C=CC(C(O)c1ccc3c(c1)OCO3)N2Nc1ccc(Cl)cc1Cl` (stereo not given), the composite z-score in [1] was 0.981; in [2] it was 0.849; in [3] it was 1.06; in assay [5] it was 0.553; in assay [6], -0.334; in [7], 0.205. In addition, the composite z-score was 0.304 in [8], -0.278 in [9] and 1.19 in assay [10]. Also, the z-score in assay [4] was 0.889 (inactive).

Turning to `COC(=O)[C@@]1(Cc2ccc(OC)cc2)[C@H]2c3cc(C(=O)N4CCCC4)n(Cc4ccc(C)o4)c3C[C@H]2CN1C(=O)c1ccccc1`, the composite z-score was 1.34 in assay [1]; 0.839 in [2]; 0.751 in assay [3]; 1.24 in assay [5]; 1.09 in assay [6]; 0.232 in [7]. Moreover, the composite z-score in [8] is 1.32; in [9], -0.0427; in [10], 1.19. The z-score in assay [4] is -0.293 (inactive).

On to `COCC(=C=CC[C@@H](O)c1ccccc1OCCO)C[C@@H](O)COCc1ccccc1`, for which the composite z-score in assay [1] is 0.72; in assay [2], 0.724; in assay [3], 0.167; in assay [5] it was 1.21; in [6], 0.732; in assay [7], -1.19. Also, the composite z-score was -0.268 in [8], -0.466 in assay [9] and 1.24 in [10]. Besides, the z-score in assay [4] is -1.48 (inactive).

For the compound `O=C1O[C@H](c2ccccc2)[C@H](c2ccccc2)N2[C@H]1[C@@H](C(=O)N1CCCCCCC1)[C@]1(C(=O)Nc3ccccc31)[C@H]2c1ccc(O)cc1`, the composite z-score in [1] came out at 2.04; in [2], 2.68; in assay [3] it was 1.79; in assay [5], 1.68; in assay [6], 1.49; in assay [7], 2. In addition, the values for the composite z-score in assay [8], in assay [9] and in [10] were 1.8, 2.68 and 2, respectively. In addition, the z-score in assay [4] was -0.365 (inactive).

On to `NC(=O)NCC#Cc1ccc2c(c1)[C@]1(C(=O)N2)[C@H](c2ccc(OCCO)cc2)N2[C@H](c3ccccc3)[C@H](c3ccccc3)OC(=O)[C@H]2[C@@H]1C(=O)N1CCN(c2ncccn2)CC1`, for which the composite z-score in assay [1] was 0.664; in assay [2], -0.356; in [3], -0.417; in [5] it was 0.621; in assay [6], 0.0283; in assay [7], 0.231. The composite z-score in assay [8] amounted to 0.232; in assay [9], 0.209; in [10] it was 1.29. For the same compound, the z-score in assay [4] is -0.115 (inactive).

For the compound `C=CC[C@@]1(C(=O)NCCN2CCOCC2)N=C(c2ccc(OCCCO)cc2)O[C@@H]1c1ccccc1`, the composite z-score came to 1.28 in [1]; 0.449 in assay [2]; 0.853 in assay [3]; 1.5 in [5]; 1.29 in assay [6]; 0.802 in assay [7]. Besides, the results for the composite z-score in assay [8], in assay [9] and in assay [10] were 1.22, 0.785 and 0.726, respectively. The z-score in assay [4] was -0.161 (inactive).

`COC(=O)C(CC#Cc1ccc2c(c1)[C@]1(C(=O)N2)[C@H](c2ccc(O)cc2)N2[C@H](c3ccccc3)[C@H](c3ccccc3)OC(=O)[C@H]2[C@@H]1C(=O)O)C(=O)OC`: the composite z-score in assay [1] is 1.26; in [2], -0.114; in assay [3] it was 0.374; in [5] it was 0.159; in assay [6] it was -0.375; in [7] it was -0.297. Moreover, the composite z-score in assay [8] was 0.528; in [9] it was -0.217; in assay [10] it was 0.201. The z-score in assay [4] is -0.226 (inactive).

Turning to `C=C(CCCC)/C(=C/C[C@H](OC(=O)c1ccncc1)c1ccc(CO)o1)c1cc(C(=O)OC)ccc1OC`, the composite z-score in assay [1] is 1.21; in assay [2], 0.0946; in assay [3], -0.125; in assay [5], 0.565; in assay [6] it was 1.26; in assay [7], 0.356. Also, the composite z-score was 0.928 in assay [8], 0.575 in assay [9] and 0.554 in [10]. Also, the z-score in assay [4] was 0.84 (inactive).

As for `[N-]=[N+]=NCc1ccccc1[C@H]1OC(c2ccc(OCCCO)cc2)=N[C@@]1(Cc1ccccc1N=[N+]=[N-])C(=O)NCCN1CCOCC1`, the composite z-score in assay [1] was determined as 0.879; in assay [2], 0.901; in assay [3], 1.15; in [5] it was 1.26; in assay [6], 1.3; in assay [7] it was 0.558. Further, the composite z-score in assay [8] came to 1.32; in assay [9] it was 0.136; in [10] it was 0.511. Also, the z-score in [4] was -0.44 (inactive).

On to `C[N+](C)(C)CCCCCCNC(=O)[C@@H]1C[C@@H]2C(=O)NCC(=O)N2[C@@H]1c1cccc(OCCO)c1`, for which the composite z-score is 1.23 in assay [1]; -0.253 in [2]; -0.127 in [3]; 0.781 in assay [5]; 0.496 in assay [6]; 0.144 in [7]. Also, the values for the composite z-score in assay [8], in [9] and in assay [10] were 1.44, 1.24 and 0.728, respectively. In addition, the z-score in [4] is -2.5 (inactive).
